Screening data as filed in PubChem.
HT1080 IDH1KD tx: kills HT-1080 cells with IDH1 knockdown; AID 686971; 360,000 compounds, 2% hits; Potency, µM (titrated, usually from 46.1 µM), without a hit: top-dose activity, negative = toxicity, actives largely listed as cytotoxic; HT-1080 IDH1 knockdown viability, ATP luminescence, 48 h;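 note: potency is the fitted concentration of half-maximal effect; 0% = DMSO wells and -100% = cell-free medium wells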
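Luminescent ATP read-out (CellTiter-Glo, 10 min at room temperature) after 48 h compound exposure at 37 °C gave viability of IDH1-knockdown HT-1080 cells. Activity was normalised to DMSO and cell-free wells, then fitted as concentration-response curves.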
TDP1 cell noCPT: qHTS for Inhibitors of human tyrosyl-DNA phosphodiesterase 1 (TDP1): qHTS in cells in absence of CPT; DT40 Tdp1-/- hTDP1 cells, no CPT, ATP luminescence, 48 h; Potency, µM (titrated, usually from 46.2 µM), for the others: at the top dose activity change, negative = growth inhibition, most hits filed as inhibitors; 420,000 compounds, 15% hits; AID 686978, 2013; note: potency is the fitted concentration of half-maximal effect; nearly all actives have a fitted effect of over 55% in size
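Luminescent ATP content (CellTiter-Glo) served as the growth readout. Knockout chicken DT40 cells expressing human TDP1 were exposed to compounds without camptothecin for a minimum 48 hr at 37 °C.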
IL-1B inflam inh: inflammasome signaling inhibition, IL-1 beta readout; activity change, % at 57.5 µM; THP-1 LPS/ATP IL-1B secretion, AlphaLISA, 16 h; active compounds read low; 360,000 compounds, 4.7% hits; in the data active = activity change below about -50%; inconclusive = mostly about -30% to -49%
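THP-1 cells pretreated 1 hr with compounds (up to 57.5 uM final), then stimulated with LPS (250 ng/mL final) plus ATP (1.25 mM final); secreted IL-1B measured by AlphaLISA after 16 hr, decreased signal indicating inhibition.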
TDP1 cell CPT: growth inhibition of DT40 Tdp1-/-;hTDP1 cells with camptothecin (screen for TDP1 inhibitors); chicken DT40 Tdp1-/-;hTDP1 cells + 20 nM CPT, ATP luminescence, 48 h; Potency, µM (top dose mostly 46.2 µM), without a hit: at the highest dose activity change, negative = growth inhibition, hits mostly inhibitors; 420,000 compounds, 12% hits; AID 686979; note: potency is the fitted concentration of half-maximal effect; nearly all actives have a fitted effect of over 55% in size
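Chicken DT40 Tdp1-/- cells complemented with human TDP1, 400 cells/well, exposed to compounds plus 20 nM camptothecin for at least 48 h at 37 C; viability read as ATP content by CellTiter-Glo luminescence.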
HT1080NT lethal: kills 2HG-producing HT-1080-NT fibrosarcoma cells; Potency, µM (titrated, usually from 46.1 µM), for the others: top-dose activity, negative = less viability, actives largely listed as cytotoxic; 360,000 compounds, 1.6% hits; HT-1080-NT fibrosarcoma viability, CellTiter-Glo ATP luminescence, 48 h;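 note: NT is the 2HG producing partner of a matched IDH1 knockdown line; potency is the fitted concentration of half-maximal effect; 0% = DMSO-treated cells and -100% = media-only wells without cells; nearly all actives have a fitted effect of over 55% in size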
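HT-1080-NT fibrosarcoma cells (2HG-overproducing), 750 cells/well in RPMI with 5% FBS, dosed after 2 h and incubated 48 h at 37C. CellTiter-Glo luminescence normalized to DMSO and no-cell wells; concentration-response curves fitted and classed.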
Numbers without * were called inactive; ? = inconclusive; . = no result shown. Most compounds without a hit are left out; they make up all but 19% or so of the library. Unless noted, calls come from the whole dose curve; as a rule, active = well fitted curve in the direction sought with a large enough effect; inconclusive = small, poorly fitted or top-dose-only effect, or another doubt; inactive = no such curve, though single readings can be large; an effect the other way counts as inactive or inconclusive. Unless noted, % is set by controls: 0 for no effect and ±100 for the full control effect.

SMILES | HT1080 IDH1KD tx | TDP1 cell noCPT | IL-1B inflam inh | TDP1 cell CPT | HT1080NT lethal
O=C(OC1CCOC1=O)C1CCN(S(=O)(=O)c2ccccc2)CC1 (configuration not stated) | -2% | 2% | 12 | 7% | 5%
CC1CCN(c2csc3ccc(F)cc3c2=O)CC1 | . | ? | . | -8% | .
COc1ccc(OC)c(NC(=O)CSc2nnnn2C)c1 | 0% | 1% | 6 | 2% | 4%
O=C(c1csnn1)N1CCC[C@@]2(CCN(Cc3ccccc3)C2)C1 | . | 3% | . | 1% | .
Cc1ccc(SCCN2CCC(C(C)(C)C)CCC2=O)cc1 (configuration not stated) | 0% | ? | 1 | 9.2µM* | -8%
CCc1cc2c(COC(=O)CCNS(=O)(=O)c3cccc(C(F)(F)F)c3)cc(=O)oc2cc1O | -10% | ? | 29 | ? | -7%
O=C(c1ccco1)N1CCN(c2nc3ccc(Cl)cc3s2)CC1 | . | 23µM* | . | ? | .
CC(Oc1ccc(F)cc1)c1ccnc2nc(/N=C/N(C)C)nn12 (configuration not stated) | 2% | -7% | 25 | -2% | 4%
COc1ccc(N2CCN(C(=O)[C@H](Cc3c[nH]c4ccccc34)NC(C)=O)CC2)cc1 | 8% | -2% | 13 | -4% | 18%
O=C(COC(=O)c1cccc(NS(=O)(=O)c2ccc(F)c(F)c2)c1)NC(=O)NC1CCCCC1 | ? | 16µM* | -20 | ? | ?
NS(=O)(=O)c1ccc(NCc2c(F)cccc2Cl)cc1 | -10% | ? | -2 | -21% | 1%
O=C(NCc1ccccc1)C1CCC(CNS(=O)(=O)c2ccc(Br)s2)CC1 (configuration not stated) | . | -22% | . | -28% | .
CNCc1ccccc1OCc1ccccc1F | 0% | ? | -15 | -17% | 0%
Cc1noc(/C=C/c2cccs2)c1S(=O)(=O)N1CCC(C(=O)Nc2ccc(F)c(Cl)c2)CC1 | . | 15µM* | . | 13µM* | .
COC(=O)c1cc(NC(=O)c2c(-c3c(Cl)cccc3Cl)noc2C)ccc1N1CCOCC1 | -1% | -23% | 3 | -24% | 5%
COc1cccc(/C=N/NC(=O)C(C)n2nc(C)c([N+](=O)[O-])c2C)c1O (configuration not stated) | ? | 1µM* | 37 | 0.92µM* | -27%
Cc1cc(C)cc(NC2=C(c3ccccc3)C(=O)c3ccccc32)c1 | . | ? | . | 21µM* | .
CC(C(=O)Nc1cc(C(F)(F)F)ccc1Cl)n1nnc2sc3c(c2c1=O)CCCC3 (configuration not stated) | . | 16µM* | . | 23µM* | .
CCc1ccc(-c2nc3c(c(SCc4ccccc4)n2)Cc2c(CO)cnc(C)c2O3)cc1 | . | -17% | . | 0% | .
CCCn1nc(NC(=O)c2cccs2)c2cc3ccc(C)cc3nc21 | -3% | ? | -16 | ? | -15%
Cc1nnn(C23CC4CC(CC(CC(=O)Nc5ccc(C)c(Cl)c5)(C4)C2)C3)n1 | -13% | ? | -5 | ? | -4%
COC(=O)[C@]1(C)N[C@H](c2ccc(SC3CCCCC3)cc2)[C@@H]2C(=O)N(C)C(=O)[C@@H]21 | 14% | 16µM* | 22 | ? | 5%
O=C(Nc1cccn2nc(COCCO)nc12)C(c1ccccc1)c1ccccc1 | 29% | -13% | 14 | -7% | 2%
CCCN1CNc2c(c(=O)[nH]c(=S)n2CCc2cccc(Cl)c2Cl)C1 | -17% | 10µM* | . | ? | -20%
Cc1ccccc1-n1c(=O)n(Cc2ccccc2)c(=O)c2[nH]cnc21 | -4% | -5% | 22 | 0% | -2%
SMILES | HT1080 IDH1KD tx | TDP1 cell noCPT | IL-1B inflam inh | TDP1 cell CPT | HT1080NT lethal
O=C1[C@H]2[C@@H](c3ccc(F)cc3)N3C(=O)N(c4ccc(Br)cc4)C(=O)[C@@]3(Cc3ccccc3)[C@H]2C(=O)N1C1CCCCC1 | 7% | ? | -11 | ? | 3%
Cc1cccc(OCC(=O)Nc2ccc(S(=O)(=O)N(Cc3ccccc3)c3ccccc3)cc2)c1 | . | 3.3µM* | . | 10µM* | .
O=C(C[n+]1ccncc1)c1cccc([N+](=O)[O-])c1 | . | -18% | . | ? | .
O=c1[nH]c(N2CCN(c3ccccc3)CC2)nc2c1CCC2 | 14% | ? | -3 | -28% | 13%
CCn1nc(C(=O)NCC2COc3ccccc3O2)c2ccccc2c1=O (configuration not stated) | -20% | ? | -20 | ? | -8%
O=C(NC1CC(=O)N(c2ccc(Cl)cc2)C1)c1cc2ccccc2o1 (configuration not stated) | . | -19% | . | -1% | .
Cc1ccccc1N1CCN(c2ccc(NC(=O)C3CCCCC3C(=O)O)cc2)CC1 (configuration not stated) | -1% | 9.2µM* | -3 | ? | -5%
O=C(CN1CCC(C(=O)c2ccc(F)cc2)CC1)Nc1ccccc1Cl | -12% | 12µM* | -9 | -26% | -1%
Cc1nc(C(=O)NCCO)cc2c1[nH]c1ccccc12 | 13% | -6% | -4 | 9% | 0%
Cc1noc(C)c1-c1nccc(Nc2ccc(F)cc2)n1 | . | -9% | . | -4% | .
O=C(Cn1c(=O)oc2cc(S(=O)(=O)NCc3ccccc3)ccc21)NCc1ccccc1Cl | . | 9.2µM* | . | 7.3µM* | .
CC(C)C(=O)Nc1cccc(NC(=S)NC(=O)c2ccccc2Cl)c1 | -11% | 18µM* | -15 | ? | 1%
CCN1C(=O)[C@@H]2[C@@H](c3ccc(-c4ccc5c(c4)OCO5)c(OC)c3)N3CCC[C@@]3(C(=O)OC)[C@@H]2C1=O | 3% | ? | 3 | -10% | 6%
CCC(Sc1nc2ncccc2[nH]1)C(=O)NC1CCCC1 (configuration not stated) | 6% | 0% | 12 | 0% | 4%
COc1ccc(C[C@@H]2CN3C(=NC[C@@H]3Cc3ccc(O)cc3)N2C[C@H](C)NC(=O)CCC2CCCCC2)cc1 | -7% | 5.2µM* | ? | 5.8µM* | -10%
COc1ccccc1N1CCN(C(=O)c2ccccc2Oc2ccccc2)CC1 | -2% | ? | -21 | ? | -14%
CCCCNC(=O)C[C@@H]1C[C@@]2(C(=O)OC)CC(C)(C)CC=C2N(CCc2ccc(OC)c(OC)c2)C1=O | 4% | ? | ? | ? | 1%
COc1cc2c(cc1NC(=O)CN1C(=O)NC3(CCc4ccccc43)C1=O)oc1ccccc12 (configuration not stated) | 15µM* | ? | -17 | ? | 23µM*
COc1ccc(-n2c(CCc3ccccc3)nnc2SCC(=O)c2ccc(Cl)cc2)cc1 | -7% | ? | ? | ? | 8%
COc1ccc(Cl)cc1N=Cc1c(O)cc(C)oc1=O | -3% | -4% | 14 | -6% | 4%
